Measured values published in PubChem BioAssay (NCATS).
Results filed as inconclusive are left out. Activity calls are given as the source filed them. The call rests on the fitted dose curve; in most records, active means well fitted inhibition curve with a large enough effect; inconclusive means small, poorly fitted or top-dose-only effect; inactive means flat fitted curve, though single readings scatter.

Tests used:
[1] = system: PAD; test: qHTS profiling for inhibitors of Plasmodium falciparum proliferation (AID 504749); further: potency means the concentration at half of the fitted maximal effect; conditions: P. falciparum in erythrocytes, SYBR Green DNA, 72 h; series mostly up to 28.7 µM
Method in brief: (§1)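 Parasite proliferation within erythrocytes, 72 h exposure. Endpoint: SYBR Green I fluorescence after overnight lysis at room temperature. Controls: 0.29 uM artemisinin, DMSO.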

[2] = system: PC15; test: as above; conditions: P. falciparum in erythrocytes, SYBR Green DNA, 72 h; series mostly up to 28.7 µM
Method in brief: as §1

[3] = system: PC26; test: as above; conditions: P. falciparum in erythrocytes, SYBR Green DNA, 72 h; series mostly up to 28.7 µM
Method in brief: as §1

[4] = system: PC49; test: as above; conditions: P. falciparum in erythrocytes, SYBR Green DNA, 72 h; series mostly up to 28.7 µM
Method in brief: as §1

[5] = system: SC27B; test: as above; conditions: P. falciparum in erythrocytes, SYBR Green DNA, 72 h; series mostly up to 28.7 µM
Method in brief: as §1

[6] = system: TAB109; test: as above; conditions: P. falciparum in erythrocytes, SYBR Green DNA, 72 h; series mostly up to 28.7 µM
Method in brief: as §1

[7] = system: TAB113; test: as above; conditions: P. falciparum in erythrocytes, SYBR Green DNA, 72 h; series mostly up to 28.7 µM
Method in brief: as §1

[8] = system: TAB165; test: as above; conditions: P. falciparum in erythrocytes, SYBR Green DNA, 72 h; series mostly up to 28.7 µM
Method in brief: as §1

[9] = system: W2; test: as above; conditions: P. falciparum in erythrocytes, SYBR Green DNA, 72 h; series mostly up to 28.7 µM
Method in brief: as §1

[10] = system: KB-3-1; test: Cytotoxic Profiling of Annotated Libraries Using Quantitative High-Throughput Screening (AID 1296008); conditions: Five cell lines viability, CellTiter-Glo ATP luminescence, 48-72 h; max response: stronger effect = lower value; further: on the % scale 0 is the no-effect control and ±100 the full control effect
Method in brief: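 Compounds were pin-transferred onto cells and incubated 48 or 72 hr at 37 degree Celsius, 95% humidity. CellTiter-Glo was added, plates sat 10 min at room temperature, then ATP-coupled luminescence was imaged as the viability read-out.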
Further: nearly all actives have a fitted effect of over 60% in size.

Cc1cccc(C)c1NC(=O)NC1=CCCN1C
inactive: Potency [1] | Potency [2] | Potency [3] | Potency [4] | Potency [5] | Potency [6] | Potency [7] | Potency [8] | Potency [9] | max response [10] -2.58%

CCN(CC)CCOC(=O)c1cccnc1
inactive: Potency [1] | Potency [2] | Potency [3] | Potency [4] | Potency [5] | Potency [6] | Potency [7] | Potency [8] | Potency [9] | max response [10] 21.6%

COc1ccc(/C=C/C(=O)O)cc1
inactive: Potency [1] | Potency [2] | Potency [3] | Potency [4] | Potency [5] | Potency [6] | Potency [7] | Potency [8] | Potency [9] | max response [10] -11.7%

O=C(O)COc1ccc(CCNS(=O)(=O)c2ccccc2)s1
inactive: Potency [1] | Potency [2] | Potency [3] | Potency [4] | Potency [5] | Potency [6] | Potency [7] | Potency [8] | Potency [9] | max response [10] -3.19%

CC(C)[C@H](N)C(=O)OCC(CO)OCn1cnc2c(=O)[nH]c(N)nc21 (stereo not given in full)
inactive: Potency [1] | Potency [2] | Potency [3] | Potency [4] | Potency [5] | Potency [6] | Potency [7] | Potency [8] | Potency [9] | max response [10] 3.14%

[O]=[Bi][O][Bi]=[O]
inactive: Potency [1] | Potency [2] | Potency [3] | Potency [4] | Potency [5] | Potency [6] | Potency [7] | Potency [8] | Potency [9] | max response [10] -13.6%

OB(O)O
inactive: Potency [1] | Potency [2] | Potency [3] | Potency [4] | Potency [5] | Potency [6] | Potency [7] | Potency [8] | Potency [9] | max response [10] -9%

NC(=S)NS(=O)(=O)c1ccc(N)cc1
inactive: Potency [1] | Potency [2] | Potency [3] | Potency [4] | Potency [5] | Potency [6] | Potency [7] | Potency [8] | Potency [9] | max response [10] 5.24%

CCCCC[C@H](O)/C=C/[C@@H]1[C@H]2C/C(=C/CCCC(=O)O)O[C@H]2C[C@H]1O
inactive: Potency [1] | Potency [2] | Potency [3] | Potency [4] | Potency [5] | Potency [6] | Potency [7] | Potency [8] | Potency [9] | max response [10] 11.9%

CCCc1ccc(C(=O)O)cc1
inactive: Potency [1] | Potency [2] | Potency [3] | Potency [4] | Potency [5] | Potency [6] | Potency [7] | Potency [8] | Potency [9] | max response [10] 8.62%

CNC(=O)C[C@@H](N)C(=O)N[C@@H](C(=O)N[C@@H]1C(=O)N2[C@@H]1SC(C)(C)[C@@H]2C(=O)O)c1ccc(O)cc1
inactive: Potency [1] | Potency [2] | Potency [3] | Potency [4] | Potency [5] | Potency [6] | Potency [7] | Potency [8] | Potency [9] | max response [10] -18.5%

CC1=CC(=O)NS(=O)(=O)O1
inactive: Potency [1] | Potency [2] | Potency [3] | Potency [4] | Potency [5] | Potency [6] | Potency [7] | Potency [8] | Potency [9] | max response [10] -8.51%

c1ccc(-n2cnnn2)cc1
inactive: Potency [1] | Potency [2] | Potency [3] | Potency [4] | Potency [5] | Potency [6] | Potency [7] | Potency [8] | Potency [9] | max response [10] 0.0496%

C=C1C(CCl)(CCl)C2(Cl)C(Cl)C(Cl)C1(Cl)C2(Cl)Cl (stereo not given)
inactive: max response [10] 3.52%
active: Potency [1] 708 nM | Potency [2] 2000 nM | Potency [3] 1900 nM | Potency [4] 3980 nM | Potency [5] 1780 nM | Potency [6] 3160 nM | Potency [7] 2820 nM | Potency [8] 1780 nM | Potency [9] 849 nM

CC(CCc1ccc(O)cc1)NCC(O)c1ccc(O)cc1 (stereo not given)
inactive: Potency [1] | Potency [2] | Potency [3] | Potency [4] | Potency [5] | Potency [6] | Potency [7] | Potency [8] | Potency [9] | max response [10] 9.04%

COc1cc(S(C)=O)ccc1-c1nc2ncccc2[nH]1 (stereo not given)
inactive: Potency [1] | Potency [2] | Potency [3] | Potency [4] | Potency [5] | Potency [6] | Potency [7] | Potency [8] | Potency [9] | max response [10] 26.5%

NCC[C@H](O)C(=O)N[C@@H]1C[C@H](N)[C@@H](O[C@H]2O[C@H](CN)[C@@H](O)[C@H](O)[C@H]2O)[C@H](O)[C@H]1O[C@H]1O[C@H](CO)[C@@H](O)[C@H](N)[C@H]1O
inactive: Potency [1] | Potency [2] | Potency [3] | Potency [4] | Potency [5] | Potency [6] | Potency [7] | Potency [8] | Potency [9] | max response [10] 3.67%

CCCCCCOC(=O)c1cccnc1
inactive: Potency [1] | Potency [2] | Potency [3] | Potency [4] | Potency [5] | Potency [6] | Potency [7] | Potency [8] | Potency [9] | max response [10] 6.05%

Cc1c(Cl)cccc1Nc1ncccc1C(=O)O
inactive: Potency [1] | Potency [2] | Potency [3] | Potency [4] | Potency [5] | Potency [6] | Potency [7] | Potency [8] | Potency [9] | max response [10] 2.98%

O=C(NNCNNC(=O)c1ccncc1)c1ccncc1
inactive: Potency [1] | Potency [2] | Potency [3] | Potency [4] | Potency [5] | Potency [6] | Potency [7] | Potency [8] | Potency [9] | max response [10] 1.42%

CC1CCC(NC(=O)N(CCCl)N=O)CC1 (stereo not given)
active: Potency [9] 10700 nM
inactive: Potency [1] | Potency [2] | Potency [3] | Potency [4] | Potency [5] | Potency [6] | Potency [7] | Potency [8] | max response [10] 8.06%

O=C(O)[C@H]1C(=CCO)O[C@H]2CC(=O)N12
inactive: Potency [1] | Potency [2] | Potency [3] | Potency [4] | Potency [5] | Potency [6] | Potency [7] | Potency [8] | Potency [9] | max response [10] 8.73%

Oc1ccc(Cl)c2c1CCC2
inactive: Potency [1] | Potency [2] | Potency [3] | Potency [4] | Potency [5] | Potency [6] | Potency [7] | Potency [8] | Potency [9] | max response [10] -14.4%

CC(O)CN(C)C (stereo not given)
inactive: Potency [1] | Potency [2] | Potency [3] | Potency [4] | Potency [5] | Potency [6] | Potency [7] | Potency [8] | Potency [9] | max response [10] -6.37%

CC12CCC(C[N+](C)(CCC[N+](C)(C)C)C1)C2(C)C (stereo not given)
inactive: Potency [1] | Potency [2] | Potency [3] | Potency [4] | Potency [5] | Potency [6] | Potency [7] | Potency [8] | Potency [9] | max response [10] -0.0096%

CC(=O)N[C@@H]1C(O[C@H]2O[C@H](C(=O)O)C(O)[C@H](O)[C@H]2O)[C@H](O)[C@@H](CO)O[C@H]1O[C@@H]1C(C(=O)O)O[C@@H](O[C@H]2[C@H](O)[C@@H](CO)OC(O)[C@@H]2NC(C)=O)[C@H](O)[C@H]1O (stereo not given in full)
inactive: Potency [1] | Potency [2] | Potency [3] | Potency [4] | Potency [5] | Potency [6] | Potency [7] | Potency [8] | Potency [9] | max response [10] -7.66%

CC(=O)Nc1ccc(OC(=O)c2ccccc2O)cc1
inactive: Potency [1] | Potency [2] | Potency [3] | Potency [4] | Potency [5] | Potency [6] | Potency [7] | Potency [8] | Potency [9] | max response [10] -18%

CC(C)CCC[C@@H](C)[C@H]1CC[C@H]2[C@@H]3CC=C4C[C@@H](O)CC[C@]4(C)[C@H]3CC[C@]12C
inactive: Potency [1] | Potency [2] | Potency [3] | Potency [4] | Potency [5] | Potency [6] | Potency [7] | Potency [8] | Potency [9] | max response [10] -10.6%

ClC(Cl)Cl
inactive: Potency [1] | Potency [2] | Potency [3] | Potency [4] | Potency [5] | Potency [6] | Potency [7] | Potency [8] | Potency [9] | max response [10] 3.29%

CC(=O)Nc1ccc(OC(C)=O)cc1
inactive: Potency [1] | Potency [2] | Potency [3] | Potency [4] | Potency [5] | Potency [6] | Potency [7] | Potency [8] | Potency [9] | max response [10] 6.1%

CCCCCCCCCCCCCC(=O)OCC(COP(=O)([O-])OCC[N+](C)(C)C)OC(=O)CCCCCCCCCCCCC (stereo not given)
inactive: Potency [1] | Potency [2] | Potency [3] | Potency [4] | Potency [5] | Potency [6] | Potency [7] | Potency [8] | Potency [9] | max response [10] 15.8%

CCOC(C)OCC
inactive: Potency [1] | Potency [2] | Potency [3] | Potency [4] | Potency [5] | Potency [6] | Potency [7] | Potency [8] | Potency [9] | max response [10] -6.86%

CCCC(=O)O
inactive: Potency [1] | Potency [2] | Potency [3] | Potency [4] | Potency [5] | Potency [6] | Potency [7] | Potency [8] | Potency [9] | max response [10] 2.03%

CCCCCCCCCCCC(=O)N(CCO)CCO
inactive: Potency [1] | Potency [2] | Potency [3] | Potency [4] | Potency [5] | Potency [6] | Potency [7] | Potency [8] | Potency [9] | max response [10] -11.5%
